Results from ChEMBL document CHEMBL3988442, “University of Dundee, Small-Polar-MMV Screening Library” (2021).
The whole screen tested about 48,000 compounds, of which about 13,000 (27%) showed an effect of 50% or more. The list shows a part of the results.

test system: Wolbachia pipientis; assay: Anti-Wolbachia Cell-Based Screen; format: functional; set-up: scale not given: in the data most compounds retested in dose-response had high values; details: 5 µM

| SMILES | Percent Effect |
| --- | --- |
| CCc1nccn1C1CCCN(C(=O)CCCNc2ncccn2)C1 (stereo not drawn) | 1.367% |
| Cn1nc(CN2CCCCC2)c2c1CN(C(=O)Nc1cccc(F)c1)C2 | -11.17% |
| CCCc1nc(N(C)CCc2noc(C(C)C)n2)c2cnn(C)c2n1 | 13.53% |
| CCN1CCOC(CNCc2ccccc2OCc2ccccn2)C1 (stereo not drawn) | 9.704% |
| CNC(=O)c1cccc(CNC2CCSc3c(Cl)cccc32)c1 (stereo not drawn) | -5.902% |
| CC(C)(C)C(=O)N1CCN(C(=O)Nc2cnn(CC(F)F)c2)CC1 | 14.61% |
| CCOc1ncccc1CNC(=O)N1CCCC1c1cc(C)no1 (stereo not drawn) | 3.544% |
| C=C(C)CN1CCC(n2cc(C3CCCC3)nn2)CC1 | 14.96% |
| O=C(c1ccsc1)N1C[C@H](N2CCOCC2)[C@@H]2OCCC[C@@H]21 | 0.7214% |
| C[S+]([O-])c1ccc(NC(=O)Cc2cccnc2)cc1F (stereo not drawn) | 6.367% |
| COc1cccc(-c2cc(NCc3nc(C)cs3)n(C)n2)c1 | -29% |
| CS(=O)(=O)c1ccc(CNC2CCCN(c3cccnn3)C2)cc1 (stereo not drawn) | 6.689% |
| CS(=O)(=O)CCCN1CCN(C(C#N)c2ccccc2)CC1 (stereo not drawn) | 95.09% |
| CCOC(=O)c1ccc(NC(=O)c2cc3c([nH]c2=O)CCCC3)cc1 | -8.889% |
| CCOC(=O)CCCNc1nc(C(C)(C)C)nc2c1cnn2C | 0.3135% |
| CS(=O)(=O)N1CCCCC1CCc1ccc(O)cc1 (stereo not drawn) | 6.219% |
| Cc1cc(C)n(CC2CCCN2C(=O)c2ccc3c(c2)nnn3C)n1 (stereo not drawn) | -2.526% |
| CN(C)c1ncc(CNC(=O)Nc2ccccc2C(F)(F)F)n1C | 9.124% |
| N[C@H]1CN(C(=O)CCC(F)(F)F)C[C@@H]1c1ccccc1 | 7.576% |
| CC(C)Oc1ncnc2c1CCN(Cc1ccoc1)CC2.O=C(O)C(F)(F)F | 3.383% |
| CNc1nc(C(=O)N2CCC3(CCCN(C)C3=O)C2)cs1 (stereo not drawn) | -18.85% |

| SMILES | Percent Effect |
| --- | --- |
| CNS(=O)(=O)Cc1cccc(CNCc2ccsc2)c1 | -11.11% |
| Cc1[nH]ncc1C(=O)N1CCN(CC(O)C(C)(C)C)CC1 (stereo not drawn) | 6.282% |
| CCN(C)c1ncnc2c1CCN(C(=O)N(C)C)CC2.O=C(O)C(F)(F)F | -3.614% |
| CCC(CC)CN1CCC2(CCC(=O)N2OCc2ccccc2F)CC1 | 5.285% |
| Cc1nn(C)c(Cl)c1C1CCCN1C(=O)c1ccnn1C (stereo not drawn) | 108% |
| Cc1nc(C(=O)NCCS(=O)(=O)N2CCCC2)cs1 | 99.98% |
| CN(C)CC1(O)CCN(S(=O)(=O)c2ccc(F)c(F)c2)C1 (stereo not drawn) | -14.25% |
| Cc1ccc2c(c1)c(CNC(=O)C1CCCN(CC(N)=O)C1)nn2C (stereo not drawn) | -18.62% |
| Cc1ccc(-n2nc(C)c3c2NC(=O)CC3c2cnc(N)s2)cc1 (stereo not drawn) | 19.39% |
| Cn1cnnc1C1CCCN(C(=O)NCCc2ccccn2)C1 (stereo not drawn) | -4.673% |
| CCOc1ccc2c(c1)C=C(C(=O)NC(C)Cn1cccn1)CO2 (stereo not drawn) | 15.57% |
| COc1ccc2c(c1)OCC(Cc1ccnc(N)n1)C2 (stereo not drawn) | -14.38% |
| OCCNc1nccc(-c2c[nH]nc2-c2cccnc2)n1 | 121.3% |
| O=C(CC1CC1)N1Cc2nccn2CC(COc2cccnc2)C1 (stereo not drawn) | 106% |
| CN(C(=O)c1ccc[nH]1)C1CCC(NC(=O)OC(C)(C)C)CC1 (stereo not drawn) | -42.92% |
| O=C(O)C(F)(F)F.O=C(O)C(F)(F)F.O=c1ccc2c(n1Cc1ccncc1)CCN(Cc1ccoc1)CC2 | 96.18% |
| COc1cccc(OC)c1-c1ccnc2cc(CC(=O)NC3CC3)nn12 | 130.6% |
| Cc1noc(Cl)c1CC(=O)NCC(C)(O)c1ccc(F)cc1F (stereo not drawn) | 5.104% |
| Cc1ccc(C)c(-n2ccc3nc(N4CCCC4)ncc3c2=O)c1 | -2.601% |
| CC(C)(C)n1nnnc1CN(Cc1ccccc1)Cc1ccc(Cl)cc1 | 282.7% |
| CC(C)C1CN(S(=O)(=O)N2CCCC2)CCCN1Cc1ccc(F)cc1 (stereo not drawn) | -9.548% |

| SMILES | Percent Effect |
| --- | --- |
| CCOc1ccc(N2CCC(C(O)c3ccccc3)CC2)nn1 (stereo not drawn) | -5.535% |
| O=C(c1ccnnc1)N1C[C@@H](OCC2CCOCC2)[C@H]2OCCC[C@H]21 | -2.354% |
| CC(C)NCC1OCCc2cn(C)nc21.O=C(O)C(F)(F)F (stereo not drawn) | 25.68% |
| CC(C)c1noc(C(C)N2CCN(CCN3CCCC3=O)CC2)n1 (stereo not drawn) | -2.358% |
| CCN1CC2(CCOCC2)c2cc(NS(=O)(=O)CC)ccc21.O=C(O)C(F)(F)F | 93.24% |
| CN(C)S(=O)(=O)N1C[C@@H]2CN(Cc3ccoc3)CCO[C@@H]2C1.O=C(O)C(F)(F)F | -19.85% |
| CC(C)CNC(=O)CN(CC(=O)NCC(C)C)S(C)(=O)=O | 89.59% |
| COC(=O)c1cc2c(OC)c(OC)c(OC)cc2[nH]1 | 120.2% |
| C[C@@H]1CN(CCC(=O)N(C)Cc2ccccc2)CC[C@@]1(O)C1CCC1 | 22.93% |
| O=C(NC1CC1)[C@@H]1CCO[C@@H]2CCN(CCc3ccccc3)C[C@@H]21.O=C(O)C(F)(F)F | 121.8% |
| COCCN(Cc1ccc(F)cc1Cl)C(=O)c1cccc[n+]1[O-] | -30.73% |
| CCc1ncc2c(n1)CN(C(=O)CCCc1ccc(OC)cc1)C2 | -1.775% |
| CS(=O)(=O)NC1CCN(C(=O)c2ccc(Br)o2)C1 (stereo not drawn) | -2.031% |
| CN(C)C[C@H]1CC[C@@H](Cc2ccc3c(cnn3C)c2)O1 | 15.72% |
| CN(C)S(=O)(=O)N1C[C@@H]2CC[C@H](C1)N(CCC(=O)NCc1ccco1)C2 | -9.336% |
| CCc1ccc(CNC(=O)N2CCN(Cc3cc(C)no3)CC2)s1 | 7.686% |
| CN1CCC2(CC1)CN(C)C(=O)C[C@@H]2C(F)(F)F | -12.83% |
| CN(Cc1nc2c(cnn2C)c(=O)[nH]1)Cc1ccco1 | 90.92% |
| COc1ccc2[nH]cc(-c3ccnc(N4CCC(C)CC4)n3)c2c1 | 108.4% |
| COc1ccc(CN2CCOC[C@H](OCC(=O)N(C)C)C2)cc1 | -7.108% |
| O=C1N(CC2CC2)C(c2c[nH]nc2-c2cccnc2)NC12CCCC2 (stereo not drawn) | 1.582% |
